Bioassay records as filed in PubChem BioAssay.
LDHA inh = blocks human lactate dehydrogenase A. activity change, % (values are at about 110 or 230 µM). AID 1347041. actives 0.15% (n = 480,000). P00338. purified LDHA, NADH/diaphorase-resazurin fluorescence; hits give low values; in the data active = activity change below about -30%; inconclusive = mostly about -25% to -30%;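 also: plate controls were DMSO wells for no effect and wells without enzyme for full effect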
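Human LDH5 at 2 nM final in Tris HCl pH 7.4 with 0.06 mM NADH and 0.2 mM pyruvate, reacted 5 minutes at room temperature. Remaining NADH coupled via diaphorase/resazurin; resorufin fluorescence read at 0 and 20 minutes, normalized to enzyme-free and DMSO wells.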
IDH1 R132H inh = inhibitors of human mutant IDH1 R132H. O75874. IDH1-R132H enzyme, NADPH consumption, diaphorase/resazurin fluorescence. Potency, µM (series often up to 76.6 µM), for the others: at the highest dose activity change, negative = inhibition, hits mostly inhibitors. actives 0.093% (n = 390,000); also: potency is read from the fitted curve at half-maximal effect; % is scaled to controls: 0 for no effect and ±100 for the full control effect; nearly all actives have a fitted effect of over 65% in size
Target sequence (O75874 whole entry R132H, stated change not applied): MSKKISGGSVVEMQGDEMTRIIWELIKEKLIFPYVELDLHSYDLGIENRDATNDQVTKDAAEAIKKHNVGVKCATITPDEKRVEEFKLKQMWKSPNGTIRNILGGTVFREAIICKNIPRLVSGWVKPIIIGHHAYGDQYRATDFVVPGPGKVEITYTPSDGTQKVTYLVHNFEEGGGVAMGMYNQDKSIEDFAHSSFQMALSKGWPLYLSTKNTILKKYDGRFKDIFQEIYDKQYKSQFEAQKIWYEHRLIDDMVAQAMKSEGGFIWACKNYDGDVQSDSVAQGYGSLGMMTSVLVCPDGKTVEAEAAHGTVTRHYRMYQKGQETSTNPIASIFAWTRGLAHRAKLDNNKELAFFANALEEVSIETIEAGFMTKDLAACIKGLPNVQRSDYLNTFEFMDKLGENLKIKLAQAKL
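IDH1-R132H (0.5 ug/mL dispensed) in pH 7.5 Tris buffer was preincubated 30 min with compound, then given a substrate mix of 0.016 mM NADPH and 2 mM alpha-KG for 80 min at room temperature; remaining NADPH was read by diaphorase/resazurin fluorescence.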
ASM inhibitor = human S-ASM enzyme inhibition. P17405. placental ASM, HMU-PC fluorogenic substrate, 60 min. Potency, µM (titrated, usually from 57.5 µM), without a hit: at the highest dose activity change, negative = inhibition, hits mostly inhibitors. actives 0.006% (n = 340,000); also: potency is read from the fitted curve at half-maximal effect
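Human placenta-derived ASM enzyme was preincubated with compound for 10 minutes at room temperature, then given fluorogenic substrate HMU-PC0 (9 uM final) for 60 minutes at 37 °C; a pH 10 stop preceded fluorescence reading at Ex 386/Em 447 nm.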
RGS4 inh = blocks human RGS4-accelerated GTP hydrolysis. Transcreener GDP fluorescence polarization, RGS4-accelerated GTP hydrolysis. AID 504845. P49798. Potency, µM (doses to about 114 µM), for the others: at the top dose activity change, negative = inhibition, hits mostly inhibitors. actives 0.039% (n = 390,000); also: potency is read from the fitted curve at half-maximal effect; % is scaled to controls: 0 for no effect and ±100 for the full control effect; nearly all actives have a fitted effect of over 75% in size
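MLSMR compounds (23 nl, pin-transferred) preincubated 10 min at room temperature with a 500nM (2x) first reagent, then RGS4 at 900nM (2x) plus Transcreener GDP mix added; fluorescence polarization (620/688 nm) read before and after 90 min at 30 °C.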
ClpP mod = qHTS Assay for Activators of ClpP; purified B. subtilis ClpP, FRET peptide cleavage, 20 min; Potency, µM (series often up to 57.5 µM), without a hit: at the highest dose activity change, negative = active; actives 1.9% (n = 340,000); AID 651965, 2013; active = well fitted falling curve with a large enough effect; inconclusive = small, poorly fitted or top-dose-only effect; inactive = no such curve, though single readings can be large or run the other way; also: potency is read from the fitted curve at half-maximal effect; the source files actives as falling curves though it sought activators and does not explain the sign; nearly all actives have a fitted effect of over 65% in size
Target sequence (P80244 whole entry, looked up): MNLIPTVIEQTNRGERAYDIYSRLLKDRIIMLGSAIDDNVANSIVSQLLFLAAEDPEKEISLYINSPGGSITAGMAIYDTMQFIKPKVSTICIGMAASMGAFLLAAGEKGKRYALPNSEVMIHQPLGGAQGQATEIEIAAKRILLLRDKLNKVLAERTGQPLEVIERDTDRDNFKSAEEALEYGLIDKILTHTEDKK
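ClpP 10 microg/mL final, pH 8 Tris/KCl buffer with BSA, glycerol, Tween-20; compound pinned in; FRET-FV substrate; RT 20 min; Ex320/Em430; ΔFRET vs ADEP 5.8 microM, DMSO, no enzyme.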
Mito fusion act = inhibitors of mitochondrial division or activators of mitochondrial fusion; Potency, µM (doses to about 46.1 µM), without a hit: top-dose growth rescue (activation), usual class: activators; actives 0.23% (n = 320,000); AID 485298; S. cerevisiae fusion-defective mutant growth rescue, CellTiterGlo 48 h; also: potency is read from the fitted curve at half-maximal effect; % of control where 0% means no effect; nearly all actives have a fitted effect of over 45% in size
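Read-out: ATP-based luminescence (CellTiterGlo, 10 min ambient) reporting growth of fusion-defective ts yeast after 48 hours at 37C on glycerol/ethanol YPEG medium in the presence of compound.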
Numbers without * were called inactive; i = inactive; ? = inconclusive; . = no result shown; ! = not active in a repeat; [ ] = dose if it differs, or a comment. Many of the other results were omitted from the sample, so hits are more common in it than they were. Unless noted, calls follow the shape of the dose curve; as a rule, active = well fitted curve in the direction sought with a large enough effect; inconclusive = small, poorly fitted or top-dose-only effect, or another doubt; inactive = no such curve, though single readings can be large; an effect the other way counts as inactive or inconclusive.

SMILES	LDHA inh	IDH1 R132H inh	ASM inhibitor	RGS4 inh	ClpP mod	Mito fusion act
COc1ccc(-c2nc3ccccc3o2)cc1NC(=O)Cc1ccc(Cl)cc1	2	4%	.	-12%	?	.
CC1=C(C(=O)c2ccccc2)C2(C(=O)Nc3ccc(Br)cc32)C(C(=O)OCc2ccccc2)=C(N)O1 (stereo unspecified)	0	.	.	.	.	.
CN(C)C(=S)SCC#N	3	.	.	.	.	.
Cc1ccc(S(=O)(=O)N(C)CCCC(=O)N2CCN(c3ccccn3)CC2)cc1	-7	2%	4%	14%	32µM*	4%
O=C1NC(=O)C(=Cc2cccc(OCCOc3ccccc3)c2)C(=O)N1	-31*	-3%	-5%	?	-5%	2%
C=CCn1c(C)c(C(=O)OCC)c2cc(O)ccc21	11	.	.	.	.	.
CNC(=O)NC(=O)COC(=O)c1cn(C)c2ccccc12	16	.	.	.	.	.
Cc1ccc(/C=C/c2nc3ccccc3c(=O)n2-c2ccccc2)s1	12	.	.	.	.	.
CCOC(=O)c1c(C)n(C2CCCC2)c2ccc(O)cc12	-5	.	.	.	.	.
N#CC(C#N)=NNc1ccc(S(N)(=O)=O)cc1	-45*	-20%	-4%	0%[11.4 µM]	2%	-4%
Nc1ccc2c(c1)oc1ccccc12	9	3%	-3%	7%	13µM*	1%
Cc1cc(C)nc(SC(Cl)(Cl)Cl)n1	-1	.	.	.	.	.
C[C@]12C=CC(=O)C=C1CC[C@@H]1C2=CC[C@]2(C)[C@@H](C(=O)CN3CCN(c4cc(N5CCCC5)nc(N5CCCC5)n4)CC3)CC[C@@H]12	2	?	14%	11µM*!	-4%	15µM*
CCOC(=O)c1ccc(N=C(CC)c2c(O)n(C)c(=O)n(C)c2=O)cc1	5	5%	4%	-3%	25µM*	-2%
O=S(=O)(Nc1ccc(-c2nc3ccccc3o2)cc1)c1ccccc1	-5	2%	18%	-35%	28µM*	?
COc1ccc(-c2c(C)c3cc(OC(=O)N(C)C)ccc3oc2=O)cc1	-33*	.	.	.	.	.
COc1cc(CNC2CN3CCC2CC3)cc(Cl)c1OCc1ccccc1Cl (stereo unspecified)	1	.	.	.	.	.
Cc1ccc(OCCOc2cccc(C=C3C(=O)NC(=O)NC3=O)c2)c(C)c1	-13	-2%	-12%	-58%[56.9 µM]	.	4%
CCOC(=O)[C@]12Cc3cc(OC)ccc3[C@H]1N(CC(=O)OC)C(=O)c1cc(OC)ccc12	-3	.	.	.	-2%	.
O=[N+]([O-])/C=C/c1ccc2c(c1)OCO2	.	.	.	1.5µM*	.	-58%
Cc1cc(=O)oc2cc(OCC(=O)N3CCN(CCO)CC3)c(Cl)cc12	1	.	.	.	.	.
N#Cc1ccc(NC(=O)CCC2CCCCC2)cc1Cl	13	.	.	.	.	.
COC(=O)C1=C(c2ccc(-c3ccccc3)c(F)c2)C[C@@H]2CC[C@H]1N2C(=O)NCC1CC1	-5	0%	-16%	21%	?	20µM*
Cc1ccc(-n2nc(C)cc2NC(=O)COc2cc(C)cc3oc(=O)c4c(c23)CCC4)cc1	2	3%	-19%	-34%	25µM*	6%
Cc1cc(OC(=O)c2ccco2)c2c3c(c(=O)oc2c1)CCCC3	-3	?	-11%	12%	22µM*	15%
SMILES	LDHA inh	IDH1 R132H inh	ASM inhibitor	RGS4 inh	ClpP mod	Mito fusion act
CCCOC(=O)COc1cc(C)cc2oc(=O)c3c(c12)CCC3	3	5%	-2%	-12%	25µM*	12%
O=c1oc(Cl)c(Cl)c2ccccc12	1	12%	6%	11µM*!	1%	?
Cc1cc(O)c2c(c1)C(=O)c1cc(O)cc(O)c1C2=O	-2	-4%	-17%	?	-2%	2.6µM*
CN1C2CCC1CC(OC(=O)c1cc(Cl)cc(Cl)c1)C2 (stereo unspecified)	-4	3%	0%	30µM*!	1%	4%
Ic1ccc(CN2CCNCC2)cc1	1	.	.	.	.	.
C=C(C)[C@H]1Cc2c(ccc3c2O[C@@H]2COc4cc(OC)c(OC)cc4[C@@H]2C3=O)O1	.	.	.	?	.	18µM*
CC(C)c1ccc(C(c2c(O)c3ccccc3oc2=O)c2c(O)c3ccccc3oc2=O)cc1	-6	-12%	.	.	-7%	.
Cc1cc(OCC(=O)Nc2cc(C)nn2-c2ccccn2)c2c3c(c(=O)oc2c1)CCC3	.	.	.	.	.	1%
N#C/C(=C\c1ccc(O)c(O)c1)C(=O)NCCCNC(=O)/C(C#N)=C/c1ccc(O)c(O)c1	.	.	.	?	.	1%
CC(C)CNC(=O)c1c(N)n(Cc2ccc3c(c2)OCO3)c2nc3ccccc3nc12	0	-5%	i	-21%	14µM*	12%
O=C1NC(=O)N(c2ccc(Cl)cc2)C(=O)/C1=C\c1ccc(Sc2nc3ccccc3[nH]2)o1	-76*	-9%	-10%	?	.	0%
CN(N=O)c1cc(O)ccc1O	19	.	.	24µM*	.	23µM*
COc1ccc(-c2c(C)c3ccc(OC(=O)N(C)C)cc3oc2=O)cc1	-2	.	.	.	.	.
COc1ccc(-n2nc(C)c3c2NC(=O)CSC3c2cc(OC)c(O)c(OC)c2)cc1 (stereo unspecified)	-1	.	.	.	.	.
CCOC(=O)C1=C(C)OC(N)=C(C(=O)OC(C)C)C12C(=O)Nc1ccc(Br)cc12 (stereo unspecified)	-4	.	.	.	.	.
CCOC(=O)c1ccccc1NC(=O)N(Cc1ccc(CC)cc1)Cc1cn[nH]c1-c1ccc(OC)cc1	4	9%	.	14%	35µM*	.
COCCNC(=O)Cn1cc(C(=O)c2ccccc2)c2ccccc21	15	.	.	.	.	.
CNC(=O)Oc1ccc(-c2cn3cc(C)ccc3n2)cc1	-3	18%	5%	-11%	13µM*	-6%
CC(C)N1C(=O)CC2(CC[N+](C)(CCOC(=O)C(O)(c3ccccc3)c3ccccc3)CC2)C1=O (stereo unspecified)	-34*	5%	-1%	-20%	2%	4%
COc1ccc(C(=O)CN2CCOCC2)cc1	.	.	.	.	-3%	.
O=S(=O)(c1cc(Cl)cc(Cl)c1)N1Cc2cc(-c3cccc(F)c3)ccc2-n2nncc2C1	-3	.	.	.	-2%	.
N#Cc1ccc(NC(=O)COC(=O)c2nc(-c3ccccc3)n(-c3ccccc3)n2)cc1Cl	7	.	.	.	.	.
O=c1oc2ccccc2c(O)c1C(c1ccc([N+](=O)[O-])cc1)c1c(O)c2ccccc2oc1=O	-67*	?	15%	-31%	.	-7%
